# Reference: PubChem BioAssay AID1159580 (chemical genetic matrix, 2015)
# Where “and” joins values, the source holds several entries; their conditions need not be identical. Equal values may be shown once. The campaign covered roughly 5,500 compounds. About 2,000 (36%) were called active. Another 18% or so got no clear call; they are omitted. The list shows a part of the results. Values without a mark were called inactive. Rule as the data show it: active = normalized growth mostly below about 0.91 (no sharp cut-off); inconclusive = no clear call, values can overlap the other calls; inactive = mostly above about 0.92.
# Assay: chemical genetic growth profiling, strain panel (AID 1159580);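 also: tested at 20 µM; growth read once vehicle control cultures reached saturation at 30 °C; 1 = growth at the plate median or of vehicle wells; lower values mean less growth of the strain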
# Conditions: S. cerevisiae deletion strains, growth OD
compound,measurement,setting,value
CC(COc1ccccc1)N(CCCl)Cc1ccccc1 (stereo not given),normalized growth,"locus YAL013W, strain DEP1, hits give low values",1.01
same,normalized growth,"locus YAL021C, strain ccr4, hits give low values",0.96
same,normalized growth,"locus YAL026C, strain drs2, hits give low values",0.936
same,normalized growth,"locus YAL030W, strain snc1, hits give low values",0.974
same,normalized growth,"locus YAL040C, strain CLN3, hits give low values",1.09
same,normalized growth,"locus YBL061C, strain skt5, hits give low values",0.978
same,normalized growth,"locus YBR009C, strain hhf1, hits give low values",0.99
same,normalized growth,"locus YBR021W, strain FUR4, hits give low values",1.02
same,normalized growth,"locus YBR023C, strain chs3, hits give low values",0.97
same,normalized growth,"locus YBR171W, strain sec66, hits give low values",0.984
same,normalized growth,"locus YBR229C, strain ROT2, hits give low values",1
same,normalized growth,"locus YBR231C, strain swc5, hits give low values",1.01
same,normalized growth,"locus YBR279W, strain paf1, hits give low values",0.961
same,normalized growth,"locus YCL011C, strain gbp2, hits give low values",0.895 (active)
same,normalized growth,"locus YCL016C, strain dcc1, hits give low values",0.947
same,normalized growth,"locus YCL029C, strain bik1, hits give low values",1.03
same,normalized growth,"locus YCL061C, strain MRC1 (second series), hits give low values",0.956
same,normalized growth,"locus YCL061C, strain MRC1, hits give low values",0.964
same,normalized growth,"locus YCL069W, strain vba3, hits give low values",0.995
same,normalized growth,"locus YCR088W, strain abp1, hits give low values",0.986
same,normalized growth,"locus YDL005C, strain med2, hits give low values",0.972
same,normalized growth,"locus YDL035C, strain GPR1, hits give low values",0.997
same,normalized growth,"locus YDL040C, strain nat1, hits give low values",0.983
same,normalized growth,"locus YDL074C, strain BRE1, hits give low values",1.02
same,normalized growth,"locus YDL101C, strain DUN1, hits give low values",1.01
same,normalized growth,"locus YDL134C, strain PPH21, hits give low values",1.01
same,normalized growth,"locus YDL185W, strain tfp1, hits give low values",1.01
same,normalized growth,"locus YDL192W, strain arf1, hits give low values",1.01
same,normalized growth,"locus YDR001C, strain nth1, hits give low values",0.985
same,normalized growth,"locus YDR069C, strain doa4, hits give low values",0.965
same,normalized growth,"locus YDR101C, strain arx1, hits give low values",1.01
same,normalized growth,"locus YDR137W, strain rgp1, hits give low values",0.853
same,normalized growth,"locus YDR150W, strain NUM1, hits give low values",1.01 and 0.963
same,normalized growth,"locus YDR159W, strain sac3, hits give low values",0.978
same,normalized growth,"locus YDR162C, strain NBP2, hits give low values",0.998
same,normalized growth,"locus YDR195W, strain ref2",1.03
same,normalized growth,"locus YDR297W, strain sur2, hits give low values",0.995
same,normalized growth,"locus YDR318W, strain mcm21, hits give low values",1.01
same,normalized growth,"locus YDR334W, strain swr1, hits give low values",0.969
same,normalized growth,"locus YDR335W, strain msn5, hits give low values",0.974
same,normalized growth,"locus YDR363W, strain ESC2, hits give low values",0.905
same,normalized growth,"locus YDR388W, hits give low values",1.02
same,normalized growth,"locus YDR392W, strain spt3, hits give low values",0.742
same,normalized growth,"locus YDR502C, strain sam2, hits give low values",0.999
same,normalized growth,"locus YEL003W, strain gim4, hits give low values",0.991
same,normalized growth,"locus YEL037C, strain rad23, hits give low values",0.978
same,normalized growth,"locus YEL061C, strain CIN8 (second series), hits give low values",0.971
same,normalized growth,"locus YEL061C, strain CIN8, hits give low values",1.01
same,normalized growth,"locus YER002W, strain NOP16, hits give low values",1.02
same,normalized growth,"locus YER015W, strain faa2, hits give low values",0.993
same,normalized growth,"locus YER016W, strain bim1, hits give low values",0.983
same,normalized growth,"locus YER110C, hits give low values",1.01
same,normalized growth,"locus YER111C, strain swi4, hits give low values",0.995
same,normalized growth,"locus YER155C, strain BEM2 (second series), hits give low values",0.994
same,normalized growth,"locus YER155C, strain BEM2, hits give low values",1.01
same,normalized growth,"locus YER167W, strain BCK2, hits give low values",0.991
same,normalized growth,"locus YFR010W, strain ubp6, hits give low values",0.986
same,normalized growth,"locus YGL078C, strain dbp3, hits give low values",1.01
same,normalized growth,"locus YGL086W, strain mad1, hits give low values",0.986
same,normalized growth,"locus YGL167C, strain pmr1, hits give low values",1
same,normalized growth,"locus YGL173C, strain kem1, hits give low values",1.01
same,normalized growth,"locus YGL227W, strain vid30, hits give low values",0.973
same,normalized growth,"locus YGL240W, strain doc1, hits give low values",1
same,normalized growth,"locus YGL248W, strain PDE1, hits give low values",1.01
same,normalized growth,"locus YGL253W, strain hxk2, hits give low values",0.921
same,normalized growth,"locus YGR078C, strain PAC10, hits give low values",1.01
same,normalized growth,"locus YGR135W, strain pre9, hits give low values",1.01
same,normalized growth,"locus YGR229C, strain SMI1, hits give low values",0.999
same,normalized growth,"locus YGR252W, strain gcn5, hits give low values",0.957
same,normalized growth,"locus YHR013C, strain ard1, hits give low values",0.924
same,normalized growth,"locus YHR027C, strain rpn1, hits give low values",0.991
same,normalized growth,"locus YHR030C, strain SLT2, hits give low values",1.01 and 0.986
same,normalized growth,"locus YHR079C, strain IRE1 (second series), hits give low values",1.02
same,normalized growth,"locus YHR079C, strain IRE1, hits give low values",0.964
same,normalized growth,"locus YHR094C, strain hxt1, hits give low values",1.02
same,normalized growth,"locus YHR129C, strain ARP1, hits give low values",1.01
same,normalized growth,"locus YHR142W, strain chs7, hits give low values",0.938
same,normalized growth,"locus YHR200W, strain rpn10, hits give low values",1.01
same,normalized growth,"locus YIL066C, strain RNR3, hits give low values",1.01
same,normalized growth,"locus YIL073C, strain SPO22, hits give low values",1.05
same,normalized growth,"locus YIL125W, strain kgd1, hits give low values",1.01
same,normalized growth,"locus YIR030C, strain dcg1, hits give low values",1.02
same,normalized growth,"locus YJL092W, strain hpr5, hits give low values",0.963
same,normalized growth,"locus YJL095W, strain BCK1 (second series), hits give low values",0.958
same,normalized growth,"locus YJL095W, strain BCK1, hits give low values",1 and 0.997
same,normalized growth,"locus YJL115W, strain asf1, hits give low values",0.947
same,normalized growth,"locus YJL129C, strain trk1, hits give low values",0.956
same,normalized growth,"locus YJL134W, strain LCB3, hits give low values",1
same,normalized growth,"locus YJL154C, strain vps35, hits give low values",0.982
same,normalized growth,"locus YJL164C, strain tpk1, hits give low values",0.961
same,normalized growth,"locus YJL166W, strain qcr8, hits give low values",0.974
same,normalized growth,"locus YJL168C, strain set2, hits give low values",1.01
same,normalized growth,"locus YJL187C, strain SWE1 (second series), hits give low values",1.03
same,normalized growth,"locus YJR043C, strain POL32, hits give low values",1.02
same,normalized growth,"locus YJR066W, strain TOR1, hits give low values",0.925
